Screen size: about 52,000 compounds; about 1,700 (3.3%) were called active. What follows is part of a selection rich in actives, with near analogues and random picks from the rest. Unmarked numbers belong to inactive results. No stated cut-off is given here; in the data, active means survival mostly below about 52% (no sharp cut-off); inactive means mostly above about 56%.

In the assay the test system is Wild type. The assay is described as follows: growth inhibition of S. aureus wild type versus tarO mutant, primary screen, teichoic acid synthesis inhibitors, RN4220, OD600 (AID 463173). As to conditions: S. aureus RN4220 wild type/DeltatarO growth, OD600, 18 h, stronger effect = lower value, screened at 18.75 µg/mL (by protocol).
For the compound `O=C(Cn1nc(-c2ccccc2)c2c(c1=O)CCCC2)Nc1ccc(F)c(Cl)c1`, the survival is 44%.
The value for `Cc1ccc(NC(=O)Cn2c(=O)n(Cc3ccco3)c(=O)c3ccc(C(=O)NC4CCCC4)cc32)c(C)c1` was 87%; that for `O=C(c1cnc2c(c1)COc1ccccc1-2)c1ccccc1O` was 5% (active).
The value for `O=C(C1CCCN(S(=O)(=O)c2ccc(Br)s2)C1)N1CCN(c2cccc(Cl)c2)CC1` (configuration not stated) was 73%.
Consider `COc1cc(C(=O)Nc2ccc(OCc3cc(=O)n4cccc(C)c4n3)cc2)cc(OC)c1OC`, for which the survival is 133%.
As to `CCN(CC)CCCNC(=O)c1c(C)oc2ncnc(N3CCOCC3)c12`, the survival was 136%.
The value for `O=C(CSc1nnc(NC(=O)C2CC2)s1)Nc1ccccc1F` was 108%; that for `COc1ccc(-c2cc(C)no2)cc1S(=O)(=O)N1CC(C)Oc2ccccc21` (configuration not stated) was -6% (active).
The value for `Cc1ccc(CN2CCC(CNc3ncnc4onc(-c5ccc(Cl)cc5)c34)CC2)cc1` was 77%; that for `Cc1cccc(NC(=O)COC(=O)CCCC2=NS(=O)(=O)c3ccccc3N2)c1` was -4% (active); that for `CCOC(=O)c1sc2ncn(CC(=O)Nc3ccc(OC)c(Cl)c3)c(=O)c2c1C` was 78%.
Consider `COc1ccc(C)cc1NC(=O)C(=O)NCC1(c2ccccc2)CCCC1`, for which the survival was 94%.
Under `COC(=O)c1c(NC(=O)COc2cc(C)c(Cl)c(C)c2)sc2c1CCCC2` stands 140%; under `CN(C)c1ccc(CNC(=O)c2cc3cc(S(=O)(=O)N4CCCCC4)ccc3n2C)cc1`, 0% (active).
In the case of `O=C(Nc1ccccc1)N1CCN(C(=O)c2nsc3ccccc23)CC1`, the survival was 85%.
As to `COC(=O)c1c(NC(=O)Cc2coc3cc(C)ccc23)sc2c1CCC2`, the survival is 106%.
Consider `Cc1ccc(-c2c(C(=O)NCCc3ccccc3)oc(=O)c3ccccc23)cc1`, for which the survival is 79%.
Under `CCN(CC)CCN(C(=O)c1ccco1)c1nc2ccc(Cl)cc2s1` stands 87%; under `COc1ccc(C(=O)Oc2ccc(C(c3c(C)[nH][nH]c3=O)c3c(C)[nH][nH]c3=O)cc2OC)cc1`, 73%; under `COc1ccccc1N1CCN(C(=O)c2cnn(-c3ccc(C)c(C)c3)c2C2CCN(C(=O)OC(C)(C)C)CC2)CC1`, 99%.
Under `Cc1cccn2c(Nc3ccccc3)c(-c3cccs3)nc12` stands 85%; under `Cc1ccc(C(C)C)c(OCC(=O)Nc2cccc(-c3nc4ncccc4o3)c2)c1`, 2% (active).
In the case of `CCOc1cccc(CNc2ccc(O)cc2)c1OCc1ccccc1Cl`, the survival was 54%.
The value for `Cc1cn(C)c(CC(=O)N2CCN(c3ccc(F)cc3)CC2)c1C(=O)O` was 133%.
As for `COc1cc(NC(=O)c2nc3ccccc3nc2N2CCCCC2)cc(OC)c1OC`, the survival was 82%.
Under `Cc1cccc2sc(N3CCN(C(=O)CS(=O)(=O)c4ccc(F)cc4)CC3)nc12` stands 73%; under `COc1ccc(NC(=O)CC2C(=O)N(c3ccccc3)C(=O)N2C2CCCCC2)cc1` (configuration not stated), 70%; under `COC(=O)c1ccccc1NC(=O)c1ccc(-c2nc(COc3ccccc3)c(C)o2)cc1`, 135%.
The value for `Cc1ccc2cccc(NC(=O)c3ccc(-c4cc(Cl)ccc4Cl)o3)c2n1` was 71%; that for `O=C(Nc1ccc2nc(SCC(=O)N3CCCC3)sc2c1)c1ccc(F)cc1` was 87%; that for `CCCCCn1c(CCCNC(=O)c2ccccc2OC)nc2ccccc21` was 68%.
Under `CCOc1ccccc1-c1noc(CSc2nnc(-c3ccccc3)n2-c2ccc(F)cc2)n1` stands 117%.
Regarding `CCOC(=O)c1ccc(N2C(=O)c3n[nH]c(C)c3C2c2ccc(CC)cc2)cc1` (configuration not stated), the survival was 82%.
The value for `Cc1ccc2c(CC(=O)N(Cc3ccc(N(C)C)cc3)Cc3ccco3)coc2c1C` was 70%; that for `CCOC(=O)c1ccc(Nc2nc(C)cc(C)n2)cc1` was 87%.
Under `COCCNC(=O)CSc1c2c(nc3cc(Cl)ccc13)CCCC2` stands 71%.
`CNC(=O)Nc1ccc2nc(C)sc2c1`: the survival is 112%.
Regarding `COc1ccc(-c2nc(-c3ccccc3)c(-c3ccc(O)cc3)[nH]2)cc1`, the survival is 3% (active).
Under `COc1cccc(C(=O)Nc2ccccc2-c2nc3ccccc3s2)c1` stands 42%; under `CCCC(O)c1nc2ccccc2n1CCCOc1ccc(Cl)cc1` (configuration not stated), 97%.
In the case of `Cc1cc(C)c2c(c1)NC(=O)C2(O)c1c[nH]c2ccccc12` (configuration not stated), the survival is 97%.
Under `COc1ccccc1CNc1nc2ccccc2c2nc(-c3cccnc3)nn12` stands 67%; under `CC(=O)c1cccc(NC(=O)Cn2c(=O)c(CNc3ccc(C)cc3)cc3cc4c(cc32)OCCO4)c1`, 77%; under `CC(C)CC(=O)Nc1c(C(=O)N2CCN(c3ccccc3)CC2)oc2ccccc12`, 96%.
Under `Cc1ccc(CNC(=O)Nc2cc(C(=O)NCc3cccc(F)c3)ccc2N2CCCC2)cc1` stands 128%; under `CCc1ccc(NC(=O)C2CCN(S(=O)(=O)c3cccc(-c4noc(C)n4)c3)CC2)cc1`, 90%; under `CCOC(=O)c1c(-c2ccccc2)oc2ccc(NS(=O)(=O)c3ccc(C)cc3)cc12`, 28%.
Under `CC(C)CCn1c(SCc2cccc(F)c2)nc2ccsc2c1=O` stands 76%; under `CCc1ccc(NC(=O)c2ccc3oc(=O)n(Cc4ccccc4)c3c2)cc1`, 1% (active).
As to `Cc1nn2c3c(cnc2c1-c1ccc(Cl)cc1)C(=O)CC(c1ccc(C(C)C)cc1)C3` (configuration not stated), the survival was 78%.
Under `CCCn1c(NCc2ccccc2F)nc2ccccc21` stands 89%; under `CCSc1nnc2n(-c3ccccc3)c(=O)c3c4c(sc3n12)CCCC4`, 108%; under `O=C(NCCc1nc2ccccc2n1CCCOc1ccc(Cl)cc1)C1CCCCC1`, 10% (active).
The value for `CCc1ccc(C(=O)c2cn(CC(=O)Nc3ccc(OC)c(Cl)c3)c3nc(C)ccc3c2=O)cc1` was 119%; that for `COc1cccc(Cn2c(CNS(=O)(=O)c3ccc(F)c(Cl)c3)nc3cccnc32)c1` was 159%; that for `COc1ccc2[nH]c(=O)c(CN(C(=O)c3cccc(Cl)c3)c3ccccc3OC)cc2c1` was 81%.
The value for `CCCNC(=O)c1ccc2nc(CCc3ccccc3)oc2c1` was 73%.
As to `Cc1ccc(NC(=O)c2cc(C)nc3c2c(C)nn3-c2cccc(Cl)c2C)c(C)c1`, the survival was -6% (active).
Consider `CC(C)CCNC(=O)c1ccc2c(c1)N(C)C(=O)c1ccccc1S2`, for which the survival is -6% (active).
The value for `CC1=C(C(=O)Nc2ccccc2)C(c2ccc[nH]2)n2ncnc2N1` (configuration not stated) was -3% (active).
Under `Cc1ccc(-n2ncc3c(Nc4ccc5c(c4)OCCO5)ncnc32)cc1C` stands 100%.
The value for `Cc1ccccc1CNC(=O)C1CCN(c2nn3cc(-c4ccc(F)cc4)nc3s2)CC1` was 66%; that for `CCOC(=O)c1c(NC(=O)c2ccc(OCC)c(Br)c2)sc2c1CCCC2` was 67%.
In the case of `CC(=O)c1ccc(NC(=O)Cn2nc(C(F)(F)F)c3c2CCC3)cc1`, the survival is 66%.
The value for `O=C(c1ccc2c(Cl)c3c(nc2c1)CCCC3)N1CCN(c2ccccc2F)CC1` was 0% (active); that for `O=C(Cn1c(SCc2ccc(F)cc2)nc2cccnc21)Nc1ccccc1F` was 75%.
The value for `COc1cc(-c2nc(Cn3nnc(C(=O)Nc4cc(C)cc(C)c4)c3C)c(C)o2)cc(OC)c1OC` was 70%.
`CSc1nc2ccc(S(=O)(=O)N3CCCCC3)cc2s1`: the survival was 105%.
Under `Cc1ccc(Cn2c(C(C)NC(=O)c3ccccc3)nc3ccccc32)cc1` (configuration not stated) stands 91%; under `CCCCCCSc1nc(N)c2c3c(sc2n1)CCCC3C` (configuration not stated), -2% (active).
The value for `O=S(=O)(Nc1nc2n(n1)C(c1ccc(F)cc1)C=C(c1ccccc1)N2)c1ccc(Cl)cc1` (configuration not stated) was 14% (active); that for `COc1ccc(NC(=O)c2ccco2)cc1NC(=O)c1ccc(C)c(C)c1` was 69%.
Under `COc1ccc(CNC(=O)Cn2c(SCC(=O)Nc3ccc(OC)cc3)nc3ccccc32)cc1` stands 69%; under `CCOC(=O)C1NC(=O)CC1c1ccccc1` (configuration not stated), 99%.
Turning to `Cc1ccc(NC(=O)c2c(C)nn(-c3ccccc3)c2-n2cccc2)c(Cl)c1`, the survival is 78%.
Under `CCOc1ccc(OCC)c(NC(=O)c2cnc3c(-c4ccccc4)c(C)nn3c2C)c1` stands 63%; under `Fc1ccc(Nc2c3c(nc4ccccc24)CCC3)cc1`, 70%.
Under `COc1ccc(CNc2nc(-c3ccc(Cl)cc3)cc(C(F)(F)F)n2)cc1` stands -4% (active).
The value for `CC(C)Sc1ncc(Cl)c(C(=O)Nc2nc3ccc(S(C)(=O)=O)cc3s2)n1` was 112%.
Take `CCc1ccc(NC(=O)CC2C(=O)N(c3cccc(C)c3)C(=O)N2CCC(C)C)cc1` (configuration not stated): the survival was 72%.
Under `Cc1ccc(C)c(CN2CCCN(Cc3ccc(F)cc3)S2(=O)=O)c1` stands -6% (active); under `CCOC(=O)c1cc(-c2ccccc2)n(-c2cccc(C(=O)Nc3ccc(OC)cc3)c2)c1C`, 77%; under `CCCCNc1nc2c(c(=O)n(Cc3ccccc3)c(=O)n2C)n1C`, 67%.
The value for `Cc1ccc(C)c(N2CCN(c3cc(C)nc4c(-c5ccc(Cl)cc5)c(C)nn34)CC2)c1` was 96%; that for `Cc1ccc(-c2nc(S(=O)(=O)c3ccc(C)cc3)c(N3CCN(c4ccccc4)CC3)o2)cc1` was 104%; that for `Cc1ccc(NS(=O)(=O)c2cc3[nH]c(=O)c(=O)[nH]c3cc2C)cc1N(C)C` was 81%.
Under `CCOc1ccccc1C(=O)Nc1cccc2ccc(C)nc12` stands 49%; under `Cc1cc(C)c(NS(=O)(=O)c2ccc3c(c2)CC(C)N3C(=O)C2CCC2)c(C)c1` (configuration not stated), 64%.
For the compound `O=C(OCc1cc(=O)n2nc(C3CCCCC3)sc2n1)c1ccccc1Cl`, the survival is 59%.
The value for `O=C(CSc1nc2c([nH]c3ccccc32)c(=O)n1-c1ccccc1)N1CCCCCC1` was 78%; that for `Cc1ccc(CNC(=O)CN(C)S(=O)(=O)c2ccc3c(c2)c(=O)n(C)c(=O)n3C)cc1` was 84%.
The value for `CCC(Cn1nnc2ccccc2c1=O)NC(=O)Nc1ccccc1OC` (configuration not stated) was 93%.

The record behind these values is PubChem BioAssay AID463173 (ICCB-Longwood Screening Facility, Harvard Medical School, 2010).
